Consider 86 compounds from paper PMC4336329 (PLoS ONE, 2015).

In all, about 310,000 compounds went through this assay and about 14,000 (4.5%) showed an effect of 50% or more. The effect is printed as a negative number. Only a selection was taken, and strong results are over-represented in it overall.
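Note: peak tail current of the secondary pulse compared with the same well before compound.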

Chain of human ether-à-go-go-related gene (hERG) potassium channel (Q12809 whole entry, looked up): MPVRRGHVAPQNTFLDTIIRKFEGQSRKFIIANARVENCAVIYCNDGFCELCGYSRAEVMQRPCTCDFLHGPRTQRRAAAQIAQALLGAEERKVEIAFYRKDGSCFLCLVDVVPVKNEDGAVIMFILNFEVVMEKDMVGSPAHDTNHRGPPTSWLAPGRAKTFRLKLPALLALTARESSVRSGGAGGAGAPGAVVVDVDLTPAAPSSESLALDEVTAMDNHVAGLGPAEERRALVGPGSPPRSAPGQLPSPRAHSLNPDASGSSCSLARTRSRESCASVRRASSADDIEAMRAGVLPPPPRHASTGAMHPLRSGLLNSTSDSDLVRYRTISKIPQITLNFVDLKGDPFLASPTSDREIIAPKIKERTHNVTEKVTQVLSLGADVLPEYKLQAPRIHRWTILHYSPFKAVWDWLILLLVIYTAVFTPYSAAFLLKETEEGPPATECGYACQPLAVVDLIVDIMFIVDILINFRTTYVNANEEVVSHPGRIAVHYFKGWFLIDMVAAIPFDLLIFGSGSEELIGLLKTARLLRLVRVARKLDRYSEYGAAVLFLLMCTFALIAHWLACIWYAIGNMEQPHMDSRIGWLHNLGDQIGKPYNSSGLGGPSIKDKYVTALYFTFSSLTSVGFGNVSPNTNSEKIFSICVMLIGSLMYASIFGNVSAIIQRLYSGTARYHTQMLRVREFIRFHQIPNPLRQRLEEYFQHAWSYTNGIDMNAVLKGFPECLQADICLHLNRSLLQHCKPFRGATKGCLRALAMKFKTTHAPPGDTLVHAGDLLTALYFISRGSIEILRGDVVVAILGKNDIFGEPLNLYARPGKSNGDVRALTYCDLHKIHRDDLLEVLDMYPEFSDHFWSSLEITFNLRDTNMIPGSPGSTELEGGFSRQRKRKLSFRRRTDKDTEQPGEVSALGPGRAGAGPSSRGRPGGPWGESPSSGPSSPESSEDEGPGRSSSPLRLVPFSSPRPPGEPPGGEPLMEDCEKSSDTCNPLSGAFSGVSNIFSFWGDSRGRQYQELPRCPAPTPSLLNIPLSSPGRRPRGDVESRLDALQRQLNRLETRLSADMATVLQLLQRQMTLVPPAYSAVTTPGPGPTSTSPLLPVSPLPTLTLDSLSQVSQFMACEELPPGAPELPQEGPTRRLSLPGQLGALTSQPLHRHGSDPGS

The experiment concerns the target human ether-à-go-go-related gene (hERG) potassium channel (human, UniProt Q12809). The experiment in a line: primary screen, population patch clamp on CHO cells stably expressing hERG; higher = less effect of the substance.
Take `O=C(O)CCCCC1SCC2NC(=O)NC21` (centres unmarked): the “hERG current change (%, negative = inhibition) at 10uM” value was 3.46%. Next, `CCOC(=O)N1CCC(N2CCCC(CO)(Cc3cccc(Cl)c3)C2)CC1` (centres unmarked): -49%; `COC(CNC(=O)c1cccc2c1C(=O)N(Cc1cccnc1)C2)OC`: -15.3%; `CN1CCN(c2ccc(NC(=O)c3ccc(-c4ccc(Br)cc4)o3)cc2)CC1`: 0.645%.

On to `COc1ccccc1NC(=O)Nc1ccnn1C1CCCCC1`, for which the “hERG current change (%, negative = inhibition) at 10uM” value was determined as -12.7%. `C/C(=N/NC(N)=S)c1ccccc1[N+](=O)[O-]`: the “hERG current change (%, negative = inhibition) at 10uM” value worked out at 7.13%. Next, `CC(=O)N1CCC2(CC1)CC(=O)c1cc(OCC(=O)N3CCCC3)ccc1O2`: 9.03%; `COc1cccc(OCc2cc(C(=O)N3CCC(c4ccncc4)CC3)no2)c1`: -40.9%. For `CC(C)(C)NC(=O)c1ccc2c(c1)N(CC(=O)NC1CCCC1)C(=O)C(C)(C)O2` the value was 8.72%. For `Cc1ccc2c(CSc3nnnn3C)cc(=O)oc2c1` the value was -42.4%.

As for `COc1cc(C(=O)NC(C)c2ccc3ccccc3c2)cc(Cl)c1O` (centres unmarked), the “hERG current change (%, negative = inhibition) at 10uM” value is given as 4.57%.

Consider `COC(=O)c1ccc(NC(=O)Cn2cnc3c(nnn3-c3cccc(OC)c3)c2=O)cc1`, for which the “hERG current change (%, negative = inhibition) at 10uM” value is 3.08%. Next, `Cc1ccccc1C(=O)NC1CCN(Cc2nnnn2C(C)(C)C)CC1`: 17.7%; `O=C(Nc1ccc(C(F)(F)F)cc1)C1(c2ccccc2)CC1`: -15.2%; `O=C(CSc1nc2ncccc2[nH]1)NC1CCCC1`: 7.42%. For `O=C(Nc1ccc(Cl)cc1)C(Cl)C(=O)c1ccccc1` (centres unmarked) the value was -3.81%; for `COc1cccc(C(=O)C2CCCN(Cc3cccc(-n4nc(C)cc4C)c3)C2)c1` (centres unmarked), -59.4%. For `CCOc1ccc(C(=O)NCC(=O)Nc2ncccc2C)cc1OCC` the value was 18%; for `CC1CCN(c2nc3c(c(=O)[nH]c(=O)n3C)n2CC(C)CSc2nnnn2-c2ccccc2)CC1` (centres unmarked), -57.6%; for `COc1ccc(CCC(N)=O)cc1OC`, 11.1%.

On to `COc1ccc(CN(Cc2ccccn2)S(=O)(=O)c2ccc(-n3cnnn3)c(OC)c2)cc1`, for which the “hERG current change (%, negative = inhibition) at 10uM” value is reported as -47.2%. Take `COc1cc(CN2CCN(CC#Cc3ccccc3)CC2CCO)cc(OC)c1` (centres unmarked): the “hERG current change (%, negative = inhibition) at 10uM” value amounted to -1.09%. In the case of `COc1ccc(C(=O)NCCc2nnc(SCC(=O)Nc3ccccc3C(C)C)n2C)cc1`, the “hERG current change (%, negative = inhibition) at 10uM” value is on record as -13.3%. For `CCOC(=O)C1=C(C)OC(N)=C(C#N)C1c1cccs1` (centres unmarked) the value was 8.62%; for `Cc1cc(C)c(NC(=O)CSc2nnc(CN3CCOCC3)n2C)c(C)c1`, 13.5%.

As for `CCSc1ncnc2c1sc1nc3c(cc12)COC(C)(C)C3`, the “hERG current change (%, negative = inhibition) at 10uM” value is recorded as -2.04%. Next, `O=C(Cc1ccsc1)N1CCN(S(=O)(=O)c2cc(C(F)(F)F)cc(C(F)(F)F)c2)CC1`: 1.69%; `CCc1cc(=O)[nH]c(SCC(=O)Nc2cc(C)on2)n1`: -4.55%. For `COc1ccccc1NC(=O)CSc1nc2ccccc2c(=O)n1C` the value was 12.1%; for `NNC(=O)CNS(=O)(=O)c1ccc([N+](=O)[O-])cc1`, 17.4%. Take `CC12CCC(C(=O)Nc3ccccc3Br)(C/C1=N\O)C2(C)C` (centres unmarked): the “hERG current change (%, negative = inhibition) at 10uM” value stood at 4.44%. Next, `COc1cc(=O)[nH]c(SCc2c(F)c(F)c(F)c(F)c2F)n1`: 0.443%. As to `COc1ccc(-n2cnnc2SCC(=O)Nc2cccnc2Cl)cc1`, the “hERG current change (%, negative = inhibition) at 10uM” value came to -18.7%.

In the case of `COc1cc2c(cc1OC)C(c1cc(OC)c(OC)cc1[N+](=O)[O-])N(C(C)=O)CC2` (centres unmarked), the “hERG current change (%, negative = inhibition) at 10uM” value turned out to be 26%. For `O=C(NCc1cccnc1)c1ccc(COc2ccccc2Cl)cc1` the value was 4.47%.

As to `Cl.Oc1ccc2c3c1O[C@H]1c4[nH]c5ccccc5c4C[C@@]4(O)[C@@H](C2)N(CC2CC2)CC[C@]314`, the “hERG current change (%, negative = inhibition) at 10uM” value is -63%.

As to `CC(=O)Nc1cccc(NC(C)=O)n1`, the “hERG current change (%, negative = inhibition) at 10uM” value is recorded as 19.6%. As for `COc1ccc(/C(N)=N/OC(=O)c2ccc(C)c([N+](=O)[O-])c2)cc1`, the “hERG current change (%, negative = inhibition) at 10uM” value was determined as -6.61%.

As to `COC(=O)CSc1nnc(-c2cccnc2)n1-c1cc(OC)cc(OC)c1`, the “hERG current change (%, negative = inhibition) at 10uM” value is -19.3%.

Take `N#Cc1ccsc1NC(=O)COc1ccc(-c2nnco2)cc1`: the “hERG current change (%, negative = inhibition) at 10uM” value is 1.95%. For `O=C(Nc1ccc2c(c1)OCO2)c1cccc2c1C(=O)N(Cc1cccnc1)C2` the value was -47%. As to `COc1cccc(N2CCN(Cc3nc(N)nc(Nc4ccccc4OC)n3)CC2)c1`, the “hERG current change (%, negative = inhibition) at 10uM” value was -25.6%.

`CCc1ccc(CNC(=O)C2CCCN(c3nn4c(=O)cc(C)nc4s3)C2)cc1` (centres unmarked): the “hERG current change (%, negative = inhibition) at 10uM” value was -36.2%. Turning to `Nc1c2c(nc3ccc(Br)cc13)N(Cc1ccccc1)CC2`, the “hERG current change (%, negative = inhibition) at 10uM” value was -43.5%. For `O=C(Nc1ccccc1OC(F)F)c1cccc(S(=O)(=O)N2CCCC2)c1` the value was -23.6%. For `O=C(NC(CC(=O)N1CCN(c2ccccc2)CC1)c1ccccc1)c1ccccc1Cl` (centres unmarked) the value was -46.8%; for `CCCOc1ccc(OCCOCCN2CCc3ccccc3C2)cc1`, -64.7%. For `CN(CC1CCN(CCc2cccc(C(F)(F)F)c2)CC1)C(=O)c1ccc(F)cc1` the value was -70.8%; for `CCCOc1ccccc1C(=O)N1CCNC(=O)C1CC(=O)OC(C)C` (centres unmarked), 0.716%; for `CN(C)CCCn1c(=O)n(C2CCCCC2)c(=O)c2c3c(sc21)CCCCC3`, -53.8%. Regarding `O=C(CCCOc1ccc(Br)cc1)NCCc1ccc(OC(F)F)cc1`, the “hERG current change (%, negative = inhibition) at 10uM” value was -67.7%. For `COc1ccc(C(=O)C2CCCN(C3Cc4ccccc4C3)C2)c(OC)c1` (centres unmarked) the value was -76.5%; for `CC(C)Cn1cnc2c1c(=O)n(C)c(=O)n2C`, 27.8%. Next, `O=C(CCc1ccccc1Cl)Nc1ccc(S(=O)(=O)N2CCOCC2)cc1`: -4.49%. Next, `O=C(N/C(=C/c1ccc(Br)cc1)C(=O)N1CCOCC1)c1cccs1`: -5.65%. Take `CCCn1c(N)c(N(CCOC)C(=O)c2cc(C)cc(C)c2)c(=O)[nH]c1=O`: the “hERG current change (%, negative = inhibition) at 10uM” value is 16.4%. Next, `Cc1cc(Cl)ccc1OCCCC(=O)N1CCOCC1`: -25%.

`CC(=O)Nc1ccc(NC(=O)CSc2nnnn2C2CCCCC2)cc1`: the “hERG current change (%, negative = inhibition) at 10uM” value was found to be -8.79%. In the case of `CCOc1ccc(C(=O)NC(=S)NCCCN2CCOCC2)cc1`, the “hERG current change (%, negative = inhibition) at 10uM” value is reported as -50.1%.

Turning to `CC(C)[C@H](NC(=O)c1cccc(S(=O)(=O)N2CCCC2)c1)c1nc2ccccc2[nH]1`, the “hERG current change (%, negative = inhibition) at 10uM” value was 9.05%.

As to `Fc1ccc(C(c2nnnn2Cc2cccs2)N2CCN(c3ccccc3)CC2)cc1` (centres unmarked), the “hERG current change (%, negative = inhibition) at 10uM” value was -21.3%. Next, `O=C(NC1CCCC1)C(c1ccncc1)N(C(=O)c1csnn1)c1ccccc1` (centres unmarked): 15.1%; `CCOc1ccc2nc(NC(=O)CSc3nc4cccnc4n3C)sc2c1`: 17.4%; `COc1cc(NC(=O)c2ccc3c(c2)OCO3)ccc1NC(=O)c1ccco1`: 10.4%.

For the compound `O=C(Nc1cccc(Cl)c1)c1ccc(NCCCN2CCOCC2)c([N+](=O)[O-])c1`, the “hERG current change (%, negative = inhibition) at 10uM” value was -37.9%. For `Cc1cc(C)cc(OCC(=O)N2N=C(c3cccnc3)CC2(O)C(F)(F)F)c1` (centres unmarked) the value was -15.3%; for `CC1CCN(S(=O)(=O)c2cn(CC(=O)N3CCN(c4cccc(C(F)(F)F)c4)CC3)cn2)CC1`, -54%. Next, `O=C(Nc1ccc(F)cc1)C1CCN(C(=O)c2ccc(F)cc2)CC1`: -37.4%; `Clc1ccc2nc(C3CCN(Cc4ccccc4)CC3)[nH]c2c1`: -73.4%. For `C(=NCCCN1CCOCC1)c1ccc2c(c1)OCO2` the value was 15.7%; for `O=C(/C=C/c1ccc(Cl)cc1)N(Cc1ccccc1)C1CCS(=O)(=O)C1` (centres unmarked), -75%; for `CN(C)S(=O)(=O)c1cccc(COC(=O)Cc2c(F)cccc2Cl)c1`, 9.75%.

In the case of `Cc1ccc(CSCCNC(=O)c2ccc(Cl)c(S(=O)(=O)N3CCOCC3)c2)cc1`, the “hERG current change (%, negative = inhibition) at 10uM” value was -40.5%. For `O=S(=O)(c1ccc(Cl)cc1)N1CCC(n2cnc3cc(C(F)(F)F)ccc32)CC1` the value was -78.4%; for `C=CCc1ccccc1OCC(O)CNC(C)C.Cl` (centres unmarked), -33.3%. Next, `CCOc1ccc(S(=O)(=O)N2CCCC(C(=O)N3CCN(c4ccccc4)CC3)C2)cc1` (centres unmarked): -56.3%; `Cc1ccc(S(=O)(=O)/C(C#N)=C/c2c(N3CCN(Cc4ccccc4)CC3)nc3ccccn3c2=O)cc1`: 5.58%; `COc1ccccc1S(=O)(=O)Cc1ccc(C(=O)NCc2ccco2)o1`: -33.5%. With `CC(CCc1ccccc1)N1CCN(Cc2ccccc2)CC1` (centres unmarked), the “hERG current change (%, negative = inhibition) at 10uM” value is listed as -75.2%.

Turning to `CN(C(=O)COC(=O)c1ccc2c(c1)OCO2)C1CCS(=O)(=O)C1` (centres unmarked), the “hERG current change (%, negative = inhibition) at 10uM” value was found to be 9.31%.

As for `COc1cccc(/C=N/n2c(-c3n[nH]c4c3CCC4)n[nH]c2=S)c1OC`, the “hERG current change (%, negative = inhibition) at 10uM” value came out at 14.1%. For `O=C(Nc1cccc(F)c1)c1ccc2ncsc2c1` the value was 9.49%. Next, `CO/N=C/C(C#N)=C/c1cc(C(=O)c2ccccc2)cn1C`: 18.4%; `CCOC(=O)c1nn(-c2ccc([N+](=O)[O-])cc2)cc1O`: 2.65%; `c1ccc(-c2csc(-c3ccc(-c4csnn4)cc3)n2)cc1`: 17.6%. On to `COc1ccc(NC(=O)NC2(C(=O)N3CCN(C)CC3)CCCCC2)cc1`, for which the “hERG current change (%, negative = inhibition) at 10uM” value is 9.88%.
